# In PubChem BioAssay (Tox21):
# Where “and” joins values, the source holds several entries; their conditions need not be identical. Equal values may be shown once. Some compounds were tested as several samples or in several runs, with calls that do not always agree. Calls of active or inactive are those of the source. Entries that show only a call come without a potency. Unless noted, the call rests on the fitted dose curve; in most records, active means well fitted curve in the direction sought with a large enough effect in the repeat runs; inconclusive means weak or mixed curves; inactive means no such curve, though single readings can be large; an effect the other way counts as inactive or inconclusive.
# Assays:
# [1] = qHTS assay to identify small molecule antagonists of the estrogen receptor alpha (ER-alpha) signaling pathway - cell viability counter screen (AID 743074; calls by dose curve; further: nearly all actives have a fitted effect of over 45% in size)
# [2] = qHTS assay to identify small molecule antagonists of the estrogen receptor alpha (ER-alpha) signaling pathway using the BG1 cell line - cell viability counter screen (AID 743081);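 further: compound given together with 17beta-estradiol as the ER stimulus; nearly all actives have a fitted effect of over 45% in size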; further: potency means the concentration at half of the fitted maximal effect
# Aromatase (Homo sapiens) = Aromatase (Homo sapiens) (UniProt P11511); test: qHTS assay to identify aromatase inhibitors (AID 743083); further: series mostly up to about 70 µM; nearly all actives have a fitted effect of over 55% in size
# [3] = qHTS assay to identify small molecule antagonists of the thyroid receptor (TR) signaling pathway (AID 743065); further: nearly all actives have a fitted effect of over 55% in size; further: potency means the concentration at half of the fitted maximal effect
# Procedure, shortened: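 Antagonism measured as loss of luciferase signal in GH3 cells stably carrying a TRE-luciferase reporter, co-treated with compound and T3 (1 nM final) for 23.5 h at 37 C. Viability was read in the same well by CellTiter-Fluor.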
# [4] = test system: thyroid hormone receptor (rat, GH3 cells); test: qHTS assay to identify small molecule agonists of the thyroid receptor (TR) signaling pathway (AID 743066; calls by dose curve)
# [5] = target: Estrogen receptor (Homo sapiens) (UniProt P03372); test: qHTS assay to identify small molecule antagonists of the estrogen receptor alpha (ER-alpha) signaling pathway (AID 743069; active means well fitted curve in the direction sought with a large enough effect in the signal ratio in the repeat runs, not every such curve was filed as active; inconclusive means weak or mixed curves, or effect the other way; inactive means no such curve, though single readings can be large or run the other way; the % refers to the signal ratio)
# Procedure, shortened: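 Fluorescence intensity from a beta-lactamase FRET substrate served as the read-out. Cells: HEK293 with stably integrated ER-alpha-UAS-bla reporter. Agonist 17beta-estradiol was co-added with compounds; incubation 18 hr at 37C, substrate 2 hr at room temperature.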
# [6] = target: Estrogen receptor (Homo sapiens) (UniProt P03372); test: qHTS assay to identify small molecule agonists of the estrogen receptor alpha (ER-alpha) signaling pathway (AID 743075; calls by dose curve; further: potency means the concentration at half of the fitted maximal effect)
# [7] = target: Estrogen receptor (Homo sapiens) (UniProt P03372); test: qHTS assay to identify small molecule agonists of the estrogen receptor alpha (ER-alpha) signaling pathway using the BG1 cell line (AID 743079); further: nearly all actives have a fitted effect of over 20% in size; further: potency means the concentration at half of the fitted maximal effect
# [8] = qHTS assay to identify small molecule antagonists of the estrogen receptor alpha (ER-alpha) signaling pathway using the BG1 cell line (AID 743080; calls by dose curve;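 further: BG1 cells stimulated with 17beta-estradiol alongside compound; series mostly up to about 70 µM; nearly all actives have a fitted effect of over 25% in size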)
# Procedure, shortened: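 Quantitative HTS on the Tox21 10K library: BG1 cells with endogenous ER-alpha and ERE-luciferase reporter, 17beta-estradiol stimulation, 21.5 h compound exposure, luminescence endpoint with parallel fluorescence cytotoxicity counter-read.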
# Chain of Estrogen receptor (Homo sapiens) (P03372 whole entry, looked up): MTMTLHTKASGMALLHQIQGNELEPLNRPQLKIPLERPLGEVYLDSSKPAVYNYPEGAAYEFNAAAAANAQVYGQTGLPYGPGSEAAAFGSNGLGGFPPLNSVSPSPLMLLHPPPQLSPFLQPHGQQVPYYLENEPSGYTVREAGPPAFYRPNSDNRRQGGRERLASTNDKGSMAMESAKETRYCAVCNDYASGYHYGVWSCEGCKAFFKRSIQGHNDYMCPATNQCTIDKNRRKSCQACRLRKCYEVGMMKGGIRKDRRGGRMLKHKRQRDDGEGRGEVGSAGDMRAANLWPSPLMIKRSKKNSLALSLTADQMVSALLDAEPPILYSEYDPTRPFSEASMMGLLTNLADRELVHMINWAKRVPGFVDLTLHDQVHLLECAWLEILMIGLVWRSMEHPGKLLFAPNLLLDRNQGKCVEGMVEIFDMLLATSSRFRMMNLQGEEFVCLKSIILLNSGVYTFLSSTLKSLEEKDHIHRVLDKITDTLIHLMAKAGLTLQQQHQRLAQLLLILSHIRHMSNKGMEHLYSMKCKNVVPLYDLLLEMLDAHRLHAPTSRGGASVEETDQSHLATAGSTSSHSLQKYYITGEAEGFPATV
# Chain of Aromatase (Homo sapiens) (P11511 whole entry, looked up): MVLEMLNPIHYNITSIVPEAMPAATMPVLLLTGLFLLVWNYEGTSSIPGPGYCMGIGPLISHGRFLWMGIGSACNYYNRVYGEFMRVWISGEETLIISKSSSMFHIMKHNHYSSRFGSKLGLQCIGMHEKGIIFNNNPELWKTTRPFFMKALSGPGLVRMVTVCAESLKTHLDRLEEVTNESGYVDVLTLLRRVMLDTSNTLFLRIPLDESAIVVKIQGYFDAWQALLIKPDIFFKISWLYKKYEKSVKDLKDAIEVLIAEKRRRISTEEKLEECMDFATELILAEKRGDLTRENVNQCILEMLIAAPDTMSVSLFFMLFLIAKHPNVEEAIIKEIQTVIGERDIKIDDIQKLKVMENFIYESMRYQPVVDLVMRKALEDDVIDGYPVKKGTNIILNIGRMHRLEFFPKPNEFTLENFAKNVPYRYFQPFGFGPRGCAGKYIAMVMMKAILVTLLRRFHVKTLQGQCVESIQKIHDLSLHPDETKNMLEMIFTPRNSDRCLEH
SMILES,Potency [1],Potency [2],Potency (Aromatase (Homo sapiens)),Potency [3],Potency [4],Potency [5],Potency [6],Potency [7],Potency [8]
NC[C@H](O)c1ccc(O)c(O)c1,inactive,inactive,inactive,,,,,,
CC(C)=CCO,inactive,inactive,inactive,inactive,inactive,inactive,inactive,inactive,inactive
[Na+],inactive,inactive,inactive,inactive,inactive,inactive,inactive,inactive,inactive
C/C=C/C(=O)N(CC)c1ccccc1C,inactive,inactive,inactive,inactive,inactive,inactive,inactive,inactive,inactive
OC[C@@H](O)[C@@H](O[C@@H]1O[C@H](CO)[C@H](O)[C@H](O)[C@H]1O)[C@H](O)[C@@H](O)CO,inactive,inactive,inactive,,,inactive,3.38 µM [inconclusive] (active) and inactive,596 nM (active) and inactive,inactive
C[C@]12C=CC(=O)C=C1CC[C@H]1[C@@H]3C[C@@H](O)[C@](O)(C(=O)CO)[C@@]3(C)C[C@H](O)[C@@]12F,inactive,inactive,inactive,inactive,inactive,,inactive,4.73 µM (active) and 48.6 µM (active),
COc1ccc2nc(N)sc2c1,inactive,inactive,inactive,inactive,inactive,inactive,inactive,30.6 µM (active) and 54.5 µM (active),
C[N+](C)(C)CCO,inactive,inactive,inactive,,inactive,,,,inactive
CCCCCC1C(=O)CCC1CC(=O)OC (stereo unspecified),inactive,inactive,inactive,inactive,inactive,inactive,inactive,inactive,inactive
COc1cc([C@H]2Oc3cc([C@H]4Oc5cc(O)cc(O)c5C(=O)[C@@H]4O)ccc3O[C@@H]2CO)ccc1O,inactive,inactive,inactive,inactive,inactive,,inactive,inactive,inactive
CCC(=O)O[C@H]1[C@H](O[C@@H]2[C@@H](C)[C@H](O[C@H]3C[C@@](C)(OC)[C@@H](O)[C@H](C)O3)[C@@H](C)C(=O)O[C@H](CC)[C@@](C)(O)[C@H](O)[C@@H](C)C(=O)[C@H](C)C[C@@]2(C)O)O[C@H](C)C[C@@H]1N(C)C,inactive,26.6 µM (active) and 32.2 µM (active),inactive,11.9 µM (active) and 36.1 µM (active),inactive,,,,
CCOC(=O)C(C)Oc1ccc(Oc2cnc3cc(Cl)ccc3n2)cc1 (stereo unspecified),inactive,inactive,inactive,inactive,inactive,inactive,inactive,inactive,inactive
C[C@]12CC[C@@H]3c4ccc(O)cc4CC[C@H]3[C@@H]1CC[C@@H]2O,inactive,inactive,inactive,27.3 µM (active) and 30.6 µM (active),inactive,,,,
C=CC(=O)OCCCC,,inactive,inactive,inactive,inactive,,,,
C[C@]12CC[C@@H]3c4ccc(O)cc4CC[C@H]3[C@@H]1CC[C@H]2O,inactive,inactive,,9.86 µM (active) and 24.3 µM (active),inactive,,,,
